Legend:
Conditions in all cases: concentration: 1 μM, replicates: in singlicate; n = 1
PKAC-alpha = system: T1, PKAC-alpha
T1 construct: gene PRKACA

PKAC-beta = system: T2, PKAC-beta
T2 construct: gene PRKACB

PKMYT1 = system: PKMYT1
PKN1 = system: PKN1
PKN2 = system: PKN2
PLK1 = system: PLK1
PLK2 = system: PLK2
PLK3 = system: PLK3
PLK4 = system: PLK4
PRKCD = system: PRKCD
PRKCE = system: PRKCE
PRKCH = system: PRKCH
PRKCI = system: PRKCI
PRKCQ = system: PRKCQ
PRKD1 = system: PRKD1
PRKD2 = system: PRKD2
PRKD3 = system: PRKD3
PRKG1 = system: PRKG1
PRKG2 = system: PRKG2
PRKR = system: T3, PRKR
T3 construct: gene EIF2AK2
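Note: KINOMEscan kinase panel screen.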

Compound | %Inh (PKAC-alpha) | %Inh (PKAC-beta) | %Inh (PKMYT1) | %Inh (PKN1) | %Inh (PKN2) | %Inh (PLK1) | %Inh (PLK2) | %Inh (PLK3) | %Inh (PLK4) | %Inh (PRKCD) | %Inh (PRKCE) | %Inh (PRKCH) | %Inh (PRKCI) | %Inh (PRKCQ) | %Inh (PRKD1) | %Inh (PRKD2) | %Inh (PRKD3) | %Inh (PRKG1) | %Inh (PRKG2) | %Inh (PRKR)
Cc1ccc(-c2ccc3c(ccc4sc5c(c43)NC[C@@H](C)N=C5N(C)C)n2)cn1 | 0% | 0% | 0% | 0% | 0% | 0% | 0% | 0% | 0% | 0% | 36% | 0% | 0% | 0% | 10% | 0% | 20% | 0% | 0% | 0%
CCC(=O)c1c(-c2ccccc2)c2cc(Cl)ccc2c(=O)n1Cc1cc(S(C)(=O)=O)n(CCC(C)(C)O)n1 | 0% | 0% | 0% | 0% | 0% | 0% | 0% | 8% | 24% | 0% | 0% | 3% | 23% | 37% | 1% | 4% | 0% | 0% | 21% | 0%
CCCNC(=O)Nc1ccc(Oc2ncnc3ccn(C)c23)cc1 | 0% | 0% | 0% | 0% | 0% | 0% | 28% | 15% | 18% | 33% | 3% | 13% | 0% | 22% | 0% | 0% | 0% | 0% | 0% | 0%
CCn1c(-c2ccoc2)nc2cnccc21 [SB-733887] | 0% | 0% | 0% | 7% | 0% | 5% | 0% | 0% | 15% | 0% | 7% | 0% | 9% | 0% | 2% | 0% | 27% | 0% | 0% | 0%
O=c1cc(N2CCOCC2)nc2n(Cc3ccc(F)c(Cl)c3)ccn12 [GSK2297099] | 0% | 0% | 10% | 11% | 0% | 54% | 0% | 6% | 0% | 0% | 0% | 12% | 0% | 26% | 0% | 0% | 12% | 0% | 0% | 15%
Nc1nc(-c2ccccc2F)c(-c2ccnc3ccccc23)s1 [GW560459] | 0% | 3% | 0% | 3% | 0% | 2% | 0% | 0% | 0% | 0% | 17% | 11% | 13% | 0% | 0% | 0% | 27% | 1% | 0% | 0%
CCCC(=O)Nc1n[nH]c2ncc(-c3cccc4ccccc34)cc12 [SB-642057] | 0% | 0% | 22% | 19% | 0% | 0% | 0% | 1% | 13% | 0% | 16% | 16% | 15% | 0% | 0% | 14% | 0% | 7% | 0% | 29%
CCc1ccc(-c2ccc3c(c2)-c2nn(C)cc2S(=O)(=O)N3C)cc1 | 0% | 0% | 0% | 0% | 0% | 8% | 0% | 56% | 0% | 14% | 0% | 0% | 18% | 10% | 0% | 13% | 0% | 0% | 0% | 0%
O=C(Nc1n[nH]c2cc(-c3ccccc3F)ccc12)C1CC1 [SB-733371] | 0% | 20% | 0% | 0% | 14% | 0% | 0% | 3% | 9% | 0% | 21% | 0% | 0% | 0% | 0% | 0% | 0% | 0% | 0% | 0%
Cc1ccc(Oc2ccc(Nc3ncnc4cc[nH]c34)cc2C)cn1 | 19% | 0% | 8% | 50% | 0% | 50% | 12% | 11% | 20% | 5% | 0% | 27% | 7% | 9% | 0% | 2% | 8% | 0% | 23% | 8%
